Source: PubChem BioAssay (several laboratories)
Compounds with a hit are over-represented: about 3.6% of the library has one in this group of screens.
Mdm2 MdmX PPI = inhibitors of human Mdm2/MdmX interaction. O15151+Q00987. SaOS-2 split-luciferase Mdm2/MdmX complementation, luminescence. inhibition, % at 8 µM. 330,000 compounds, 3% hits;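 active = inhibition of at least 50% at 8 µM in the primary screen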
KKLEB tox = reduces viability of KKLEB cystic fibrosis airway cells | KKLEB CF airway cells viability, ATPlite luminescence, overnight; active compounds read low; cells stimulated with P. aeruginosa culture filtrate | 360,000 compounds, 0.36% hits | activity change (cytotoxicity), % at 5 µM;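 active = corrected activity change at or below -50% at 5 µM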
Peg3 prom inh = reduces Peg3 promoter-driven luciferase expression in HeLa | HeLa PEG-Prom luciferase reporter, luminescence, overnight | inhibition, % at 20 µM | 360,000 compounds, 1.7% hits | AID 588405;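 active = inhibition of at least 50% at 20 µM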
HSP90 refold inh = HSP90 refolding inhibition in rabbit reticulocyte lysate; luciferase refolding luminescence, 3 h; inhibition, % at 5.6 µM; 290,000 compounds, 0.91% hits; AID 1789;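 active = inhibition above the screen-wide mean plus 3 SD, computed separately per campaign, cut at about 16% in these data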;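 also: 0% = DMSO wells and 100% = 60 µM geldanamycin wells; inhibitors lower the luminescence because luciferase stays unfolded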
CF NFkB inh = blocks PAF-induced NF-kB reporter in cystic fibrosis cells; KKLEB NF-kB-GFP reporter, GFP fluorescence overnight; inhibition, % at 5 µM; 360,000 compounds, 0.86% hits; AID 588850;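 active = at least 50% inhibition at 5 µM, scaled per plate between neutral and stimulator controls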;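 also: PAF is a Pseudomonas aeruginosa culture filtrate used as stimulus; plate controls were PAF-stimulated DMSO wells for no effect and unstimulated DMSO wells for full effect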
LGR2 antag = inhibitors of bursicon-induced Drosophila LGR2 receptor cAMP signaling; HEK293 LGR2, CRE-luciferase, bursicon-stimulated, 4 h; 380,000 compounds, 0.35% hits; AID 720647; inhibition, % at 9.99 µM;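 active = drop in luminescence signal, shown as inhibition above about 50% in the replicate tests, limit read from the data, passing the limit was not always enough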;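 also: agonist challenge used bursicon conditioned medium at about half maximal strength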
Mdm2-MdmX conf = confirmation of human Mdm2/MdmX interaction inhibitors. shares compounds with Mdm2 MdmX PPI. AID 489028. inhibition, % at 8 µM. 10,000 compounds, 55% hits. Mdm2-MdmX binding, luminescent assay; in the data active = inhibition above about 40%
Full FLuc ctr = counter-screen for Mdm2/MdmX inhibitors: full-length luciferase. SaOS-2 full-length luciferase counterscreen, luminescence. inhibition, % at 8 µM. 6,200 compounds, 77% hits. shares compounds with Mdm2 MdmX PPI. AID 504607;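 active = mean inhibition at 8 µM reaching about 37%, which flags the compound as non-specific, limit read from the data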;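 also: p53-null SaOS-2 cells with luciferase driven by a doxycycline-inducible promoter; compound on cells about two nights before reading with doxycycline added after day one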
* marks the source's active call; other numbers are inactive results; nt = no result shown.

SMILES	Mdm2 MdmX PPI	KKLEB tox	Peg3 prom inh	HSP90 refold inh	CF NFkB inh	LGR2 antag	Mdm2-MdmX conf	Full FLuc ctr
COc1ccccc1-c1cc(C(=O)N/N=C/c2cccs2)c2ccccc2n1	65.6*	8.9	14.9	-0.3	-10.7	nt	35.0	nt
CCC(C)n1c(=O)c(C(=O)Nc2ccccc2S(N)(=O)=O)c(O)c2ccccc21 (stereo not drawn)	57.1*	7.2	8.4	3.2	3.4	nt	55.5*	30.8
CN(C)CCCNc1cc(-c2ccccc2)nc2cc(-c3cccc(F)c3)nn12	63.0*	7.6	101.0*	-0.1	-9.7	1.4	35.5	50.9*
COc1ccc(/C=C/c2nc(N)nc(-c3ccccc3O)n2)cc1OC	61.5*	14.0	28.8	-4.2	31.5	27.6	44.4*	83.7*
O=C(C[C@@H]1C=C[C@@H](NC(=O)C2CC2)[C@H](CO)O1)NC1CCC1	nt	nt	nt	nt	nt	4.8	nt	nt
Cc1ccc2c(c1)Oc1ccc(NC(=O)CCCl)cc1C(=O)N2	66.6*	-25.3	12.6	3.8	11.1	-5.8	68.0*	101.5*
COc1ccc(-c2csc(NC(=O)C3CCN(c4ncnc5sc(C)c(C)c45)CC3)n2)cc1OC	68.2*	-3.4	49.0	nt	38.0	9.5	67.8*	45.2*
C[C@@H]1CN([C@@H](C)CO)C(=O)c2cc(C#CC3CC3)cnc2O[C@@H]1CN(C)S(C)(=O)=O	nt	nt	nt	nt	nt	-3.5	nt	nt
CCCCN(CC)S(=O)(=O)c1ccc(C(=O)N(CCCN(C)C)c2nc3cc(C)cc(C)c3s2)cc1	71.3*	-23.9	103.2*	-0.8	8.0	9.6	10.3	nt
COCC(=O)N(C)C[C@H]1Oc2ncc(C#Cc3ccc(OC)cc3)cc2C(=O)N([C@H](C)CO)C[C@@H]1C	nt	nt	nt	nt	nt	15.1	nt	nt
COc1ccc(C[C@H]2CN3C(=NC[C@@H]3Cc3ccccc3)N2CCNC(=O)CCC2CCCCC2)cc1	88.3*	2.3	98.8*	10.3	20.6	82.0*	28.0	53.7*
Oc1ccc2ccccc2c1N=Nc1ccccn1	63.4*	3.0	8.7	11.6	-14.8	nt	74.1*	28.0
Cc1cc(SCc2ccc(Cl)cc2Cl)nc(=O)[nH]1	53.1*	6.7	19.2	4.4	0.1	5.5	30.2	nt
CCN(CC)C(=O)[C@H]1C[C@H](CC(=O)NCC23CC4CC(CC(C4)C2)C3)C(=O)N2CCc3c([nH]c4cc(-c5ccco5)ccc34)[C@]12C	84.0*	-0.5	46.8	nt	35.2	10.7	56.5*	70.7*
Cc1cc(C)cc(SCc2noc(C(=O)NCCN(C)C)c2C(=O)NCCN(C)C)c1	88.7*	-4.8	1.7	nt	-9.0	-4.4	47.1*	48.9*
Cc1sc2ncnc(N3CCC(C(=O)Nc4ccc(Br)cc4Br)CC3)c2c1C	56.9*	-15.2	8.3	nt	28.7	-2.8	47.4*	87.4*
O=c1cc(CSc2ccc(Cl)cc2)nc(-c2ccccc2)[nH]1	12.6	1.5	17.0	2.4	-4.2	-2.0	nt	nt
C[C@H](CO)N1C[C@H](C)[C@H](CN(C)S(=O)(=O)c2ccccc2)Oc2ccc(N(C)C)cc2CC1=O	nt	nt	nt	nt	nt	-8.2	nt	nt
Cc1ccc(C(=O)c2ccc(C)cc2)cc1	15.4	1.2	-16.6	0.2	15.2	-41.2	nt	nt
COc1cc(-c2nc(C(=O)NCC3CCCO3)cc3c2[nH]c2ccccc23)cc(OC)c1OC (stereo not drawn)	85.8*	3.2	56.6*	0.1	9.9	22.8	54.5*	56.1*
CC1=CC(C)(C)N2C(=O)C(=O)c3cc(OC(=O)c4ccco4)cc1c32	74.6*	-14.7	0.3	-6.6	63.9*	7.2	58.9*	51.6*
COc1ccc(CN(C)C[C@@H]2Oc3ccc(NC(=O)Nc4ccc5c(c4)OCO5)cc3CC(=O)N([C@@H](C)CO)C[C@H]2C)cc1	nt	nt	nt	nt	nt	8.2	nt	nt
CCN(CC)C(=O)Cn1c(=O)n(-c2ccccc2)c(=O)c2c3c(sc21)CCC3	-11.1	3.6	4.9	-4.0	-13.7	nt	nt	nt
CCOC(=O)Nc1sc(C)nc1-c1ccccc1	14.1	7.3	-6.7	4.7	-1.8	10.0	nt	nt
O=C(C[C@@H]1C[C@@H]2c3cc(NC(=O)CC4CC4)ccc3O[C@@H]2[C@@H](CO)O1)NCc1cccc(F)c1	nt	nt	nt	nt	nt	-16.2	nt	nt
SMILES	Mdm2 MdmX PPI	KKLEB tox	Peg3 prom inh	HSP90 refold inh	CF NFkB inh	LGR2 antag	Mdm2-MdmX conf	Full FLuc ctr
CCOC(=O)c1ccccc1NC(=O)c1ccccc1NS(C)(=O)=O	-7.0	-9.3	20.0	1.0	-2.9	nt	nt	nt
Cc1cccc(NC(=O)c2nc[nH]c2C(=O)N[C@@H](CCCCNC(=O)OC(C)(C)C)C(=O)OC(C)(C)C)c1	61.3*	-8.0	31.6	nt	0.2	35.1	23.6	nt
CCCCCn1c(N)c(-c2nc3ccccc3s2)c2c([N+](=O)[O-])nn(C)c(=O)c21	87.4*	8.2	8.9	-4.4	-1.7	nt	2.5	nt
CCOC(=O)Cc1csc(NC(=O)CCCCCN2C(=O)c3cccc4cccc(c34)C2=O)n1	32.3	-3.7	14.7	-2.9	12.0	nt	nt	nt
CCOC(=O)C1=C(N)n2c(s/c(=C\c3cccs3)c2=O)=C(C(=O)OCC)C1c1cccs1 (stereo not drawn)	61.7*	-10.3	-5.9	4.1	29.7	nt	50.3*	79.3*
Cc1cc(C(=O)COC(=O)c2cc(Cl)ccc2N)c(C)n1Cc1ccco1	-93.3	2.0	-304.3	-0.1	18.0	-42.1	nt	nt
O=C(C[C@H]1C[C@@H]2c3cc(NC(=O)CC4CC4)ccc3O[C@@H]2[C@@H](CO)O1)NCc1cccc(F)c1	nt	nt	nt	nt	nt	-1.3	nt	nt
COC(=O)Nc1cc([N+](=O)[O-])ccc1OC	1.2	7.7	-28.0	7.7	6.8	nt	nt	nt
NNC(=O)c1ccc2nc(-c3ccc(Br)cc3)cn2c1	-51.9	7.2	-299.4	7.2	-34.0	-47.4	nt	nt
Cc1ccc(C)c(OCCn2cc(/C=C(\C#N)C(=O)NCc3cccs3)c3ccccc32)c1	-2.1	-38.5	12.2	0.0	7.2	nt	nt	nt
